G9a inh = blocks human histone lysine methyltransferase G9a | Q96KQ7 | G9a H3K9 monomethylation, AlphaScreen, 2 h | Potency, µM (highest dose often 102 µM), most hits filed as inhibitors | 8.8% of 350,000 active; also: nearly all actives have a fitted effect of over 75% in size
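Chemiluminescent proximity detection of H3K9 monomethylation, read after 10 min bead incubation in the dark. Reaction: 20 nM G9a, 500 nM biotin-H3K9 peptide, 20 uM SAM cofactor, 2 h, room temperature, following 15 min enzyme-compound preincubation.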
HP1b chromo inh = HP1-beta chromodomain-methylated histone interaction inhibition; P83916; AlphaScreen HP1-beta / biotin-H3K9me3 peptide binding; Potency, µM (series often up to 114 µM), usual class: inhibitors; 0.56% of 390,000 active; AID 540317; also: nearly all actives have a fitted effect of over 70% in size
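Compound inhibition of the preformed complex between 50 nM HP1-beta and 50 nM biotinylated H3K9me3 peptide was read by AlphaScreen. Buffer was PBS pH 7.4 with 0.01% Tween-20. Incubations ran 30 min at room temperature, with 10 ug/mL donor/acceptor beads.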
L3MBTL1 inh = L3MBTL1 (human) inhibition. Q9Y468. AlphaScreen L3MBTL1–H3K9me1 peptide binding. Potency, µM (series often up to 57.1 µM), most hits filed as inhibitors. 0.66% of 230,000 active. AID 485360; also: nearly all actives have a fitted effect of over 60% in size
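AlphaScreen proximity signal between nickel-chelate acceptor and streptavidin donor beads (final 10 ug/mL) reports binding of 50 nM L3MBTL1 to 75 nM biotin-H3 K9me1 peptide; complex incubated with compounds 30 min at room temperature; cefsulodin titration as control.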
JMJD2A Tudor inh = blocks the human JMJD2A Tudor domain | O75164 | 4.4% of 390,000 active | Potency, µM (highest dose often 114 µM), hits mostly inhibitors | AlphaScreen JMJD2A-Tudor / H3K4me3 peptide binding | AID 504339; also: nearly all actives have a fitted effect of over 50% in size
Target sequence (O75164 whole entry, looked up, the tested form may be a part): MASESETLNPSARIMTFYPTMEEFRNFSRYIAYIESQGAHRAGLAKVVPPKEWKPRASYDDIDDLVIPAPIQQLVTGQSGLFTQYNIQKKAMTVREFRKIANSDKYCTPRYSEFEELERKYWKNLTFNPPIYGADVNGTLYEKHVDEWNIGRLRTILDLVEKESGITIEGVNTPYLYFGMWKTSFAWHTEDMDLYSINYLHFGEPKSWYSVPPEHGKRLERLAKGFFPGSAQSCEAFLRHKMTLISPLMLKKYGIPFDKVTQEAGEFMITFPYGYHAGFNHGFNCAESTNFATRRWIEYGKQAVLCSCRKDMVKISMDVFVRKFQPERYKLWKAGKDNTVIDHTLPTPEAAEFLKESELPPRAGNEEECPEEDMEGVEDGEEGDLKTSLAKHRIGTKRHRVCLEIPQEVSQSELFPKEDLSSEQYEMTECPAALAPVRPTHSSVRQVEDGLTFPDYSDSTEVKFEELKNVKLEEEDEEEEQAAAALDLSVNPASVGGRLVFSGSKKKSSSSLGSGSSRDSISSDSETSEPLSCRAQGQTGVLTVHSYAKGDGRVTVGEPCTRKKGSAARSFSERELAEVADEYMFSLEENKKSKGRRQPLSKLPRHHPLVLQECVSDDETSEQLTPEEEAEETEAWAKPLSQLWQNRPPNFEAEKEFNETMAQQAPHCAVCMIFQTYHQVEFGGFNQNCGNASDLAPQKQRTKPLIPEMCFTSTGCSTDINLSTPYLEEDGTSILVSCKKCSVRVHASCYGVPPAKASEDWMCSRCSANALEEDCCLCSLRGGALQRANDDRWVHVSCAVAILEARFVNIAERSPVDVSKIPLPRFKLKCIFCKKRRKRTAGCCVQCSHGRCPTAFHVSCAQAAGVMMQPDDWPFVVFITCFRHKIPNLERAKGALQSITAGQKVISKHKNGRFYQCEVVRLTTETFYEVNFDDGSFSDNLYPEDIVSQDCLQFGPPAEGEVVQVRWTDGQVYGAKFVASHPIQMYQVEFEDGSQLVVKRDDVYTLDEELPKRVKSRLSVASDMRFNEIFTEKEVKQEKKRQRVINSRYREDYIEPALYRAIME
Sfp PPTase inh = Sfp phosphopantetheinyl transferase inhibition; Biochemical Sfp PPTase activity, qHTS; 3.5% of 310,000 active; Potency, µM, most hits filed as inhibitors; AID 1490; Q9F4F7;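 also: the enzyme is Sfp with the accession as filed and its product quenches rhodamine fluorescence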
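Fluorescence-quenching assay with 15 nM Sfp, 5 uM rhodamine-CoA and 12.5 uM BHQ-2-labelled ybbR peptide in pH 7.6 Hepes/MgCl2 buffer. Enzyme was pre-incubated with compound for 15 min at room temperature. Rate was taken from the 30-min fluorescence change (525/598 nm).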
BAZ2B block = inhibitors of human BAZ2B bromodomain; Q9UIF8; AlphaScreen BAZ2B-H3K14Ac peptide displacement; Potency, µM (doses to about 114 µM), usual class: inhibitors; 4.4% of 360,000 active; AID 504333; also: nearly all actives have a fitted effect of over 60% in size
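In this displacement format the biotinylated H3(5-23) peptide acetylated at Lys14 serves as ligand at 50 nM, with BAZ2B at 50 nM in PBS pH 7.4 containing 0.01% Tween-20. Donor and acceptor beads are 10 ug/mL final.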
Large screens that a line does not name were inactive. This is a sample that favours compounds with a hit; in the whole collection about 12% have one here. Calls follow the shape of the dose curve; as a rule, active = well fitted curve in the direction sought with a large enough effect; inconclusive = small, poorly fitted or top-dose-only effect, or another doubt; inactive = no such curve, though single readings can be large; an effect the other way counts as inactive or inconclusive.

Cc1c(C(O)CN2CCN(Cc3ccc4c(c3)OCO4)CC2)c2ccccc2n1C (stereo not given)	G9a inh inconclusive, JMJD2A Tudor inh 56.2µM, BAZ2B block inconclusive (no result: L3MBTL1 inh)
COc1ccc(C(C(=O)OCCN(C)C)c2ccccc2)cc1 (stereo not given)	none
O=C(Nc1cccc(C(F)(F)F)c1)c1cccnc1N1CCN(c2ccccc2)CC1	G9a inh inconclusive, JMJD2A Tudor inh 79µM, Sfp PPTase inh 22µM, BAZ2B block 50µM (no result: L3MBTL1 inh)
c1coc(-c2nnc(NC3=NCCC3)o2)c1	none
CCOC(=O)N1CCN(C(=O)CCc2nc3sc4c(c3c(=O)[nH]2)CCCC4)CC1	none
COc1cc(SC)ccc1C(=O)N1CCn2c3c(c4cc(C)ccc42)CCCC31 (stereo not given)	none (no result: L3MBTL1 inh, Sfp PPTase inh)
Cc1cccc(NC(=O)C2C3C=CC(C4CC34)C2C(=O)O)c1 (stereo not given)	G9a inh inconclusive, Sfp PPTase inh 50.1µM
O=C(CSc1ccc(F)cc1)Nc1nnc(-c2ccco2)o1	JMJD2A Tudor inh inconclusive, BAZ2B block 35µM (no result: Sfp PPTase inh)
CCCCn1c(Cc2ccccc2)nnc1SCC(=O)N1CCOCC1	G9a inh inconclusive
CCOC(=O)C(=CNNc1cccc(Cl)c1)C(=O)OCC	G9a inh 3.5µM, HP1b chromo inh inconclusive, JMJD2A Tudor inh 79µM, Sfp PPTase inh inconclusive
COCCSc1ccccc1C(=O)Nc1ccc(Br)cc1	G9a inh 20µM
Cc1ccc2c(c1)c(=O)c1ccccc1n2CCCC(=O)Nc1ccc(C)c(C)c1	none (no result: L3MBTL1 inh, Sfp PPTase inh)
C=CCN1C(=O)/C(=C/C=C2/N(CC)c3ccc(S(=O)(=O)N(C)C)cc3N2CC)SC1=S	G9a inh inconclusive, Sfp PPTase inh inconclusive, BAZ2B block inconclusive
COc1cc(CNCCN2CCOCC2)ccc1OCc1c(Cl)cccc1Cl	G9a inh inconclusive (no result: HP1b chromo inh, JMJD2A Tudor inh)
CC(=O)CNc1ccc(S(=O)(=O)N/N=C/c2ccccc2)cc1	G9a inh 6.3µM
CCOc1ccc(N2CC(C(=O)NC3CCCC3)CC2=O)cc1 (stereo not given)	none (no result: L3MBTL1 inh)
Cc1ccc(C(=O)N/N=C2\SCC(=O)N2c2cc(C)ccc2C)cc1	Sfp PPTase inh 71µM
CCCCC[C@H](O)/C=C/[C@H]1[C@H](O)CC(O)[C@@H]1C/C=C\CCCC(=O)O (stereo not given in full)	none (no result: HP1b chromo inh, L3MBTL1 inh, JMJD2A Tudor inh, BAZ2B block)
COC(=O)C(CC(=O)c1ccc(C)cc1)n1nc(C)cc1C (stereo not given)	G9a inh 79µM
COc1cc(CNc2ccc(N3CCCCC3)cc2)ccc1OCC(=O)NC(C)(C)C	G9a inh 14.1µM, HP1b chromo inh inconclusive, L3MBTL1 inh inconclusive, JMJD2A Tudor inh 44.7µM, BAZ2B block 31.6µM
Cc1cc(C)cc(NC(=O)C2CCN(c3cc(C)nc4c(-c5ccc(Cl)cc5)c(C)nn34)CC2)c1	none (no result: L3MBTL1 inh, Sfp PPTase inh)
COC(=O)c1c(NS(=O)(=O)c2cccs2)sc2c1CCCC2	G9a inh inconclusive
CC(C)NC(=O)c1ccc2c(=O)n(CC3CCCO3)c(=S)[nH]c2c1 (stereo not given)	JMJD2A Tudor inh inconclusive (no result: L3MBTL1 inh)
CC1=NN(c2ccccc2C(=O)O)C(=O)C1N=Nc1ccccc1 (stereo not given)	G9a inh 44.7µM, HP1b chromo inh inconclusive, JMJD2A Tudor inh inconclusive, BAZ2B block inconclusive
CCOc1ccc(-c2nc(C#N)c(N3CCN(CC)CC3)o2)cc1	G9a inh 50.1µM, JMJD2A Tudor inh inconclusive, BAZ2B block inconclusive
O=C(O)c1cccnc1Nc1cccc(C(F)(F)F)c1	BAZ2B block 79µM
CC(C)OCc1cc(CN2CCN(c3cccc(C(F)(F)F)c3)CC2)c(O)c2ncccc12	JMJD2A Tudor inh inconclusive, BAZ2B block 25µM (no result: L3MBTL1 inh, Sfp PPTase inh)
CC(=O)Nc1ccc(C2C(C)CCC3C(=O)N4C(CCC(C)[C@@H]4c4ccc(NC(C)=O)cc4)C(=O)N32)cc1 (stereo not given in full)	none (no result: G9a inh, HP1b chromo inh, L3MBTL1 inh, JMJD2A Tudor inh, BAZ2B block)
CCCC(=O)O[C@]1(C(=O)CCl)[C@H](C)C[C@@H]2[C@H]3CCC4=CC(=O)C=C[C@]4(C)[C@@]3(F)C(=O)C[C@@]21C	none (no result: HP1b chromo inh, L3MBTL1 inh, JMJD2A Tudor inh, BAZ2B block)
O=C(/C=C\c1ccco1)c1ccc(NC(=O)c2ccco2)cc1	G9a inh 22µM, HP1b chromo inh inconclusive, L3MBTL1 inh 11µM, JMJD2A Tudor inh 50µM, Sfp PPTase inh 10µM, BAZ2B block 45µM
O=c1cc(CO)oc(CN2CCN(c3cccc(C(F)(F)F)c3)CC2)c1O	G9a inh inconclusive, BAZ2B block inconclusive (no result: L3MBTL1 inh)

Compound activity (PubChem BioAssay)
